Measurements as given in the supplement of paper PMC9023506.
Where a name gives a salt, the structure may show the parent alone.

The molecules below were run on Danio rerio larvae (5 dpf) (assay: startle response to 20-s acoustic pulses, difference vs DMSO (percentage points (treated minus DMSO)); higher = more of the behaviour than the DMSO vehicle control). Details: 10 µM; exposure time: 3 h pre-incubation + 3 h imaging.
How it was run: (§1)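 Five-days-post-fertilisation wild-type zebrafish larvae were held in 96-well ProxiPlates and exposed to each library drug at a final 10 µM, diluted 1000× from DMSO stocks into egg water, with 48 larvae per drug. Exposure lasted 3 h before and 3 h during imaging at 28.5 °C, with images taken every 6 s across a 3-h program of rest, moving coloured lines and acoustic pulses. An ImageJ macro scored movement and upper-half location, and each behaviour score is the treated-group mean minus the vehicle-group mean, expressed in percentage points.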
With `NC(=O)OCC(COC(N)=O)c1ccccc1` [Felbamate] the “startle response to 20-s acoustic pulses” value was 2.22. In the case of `CC1=Nc2ccc(Cl)cc2S(=O)(=O)N1` [Diazoxide], the “startle response to 20-s acoustic pulses” value is reported as -3.68. With `O=c1[nH]c(=O)n([C@H]2C[C@H](O)[C@@H](CO)O2)cc1C(F)(F)F` [Trifluorothymidine] the “startle response to 20-s acoustic pulses” value was 1.37. In the case of `NC(=O)N1c2ccccc2C=Cc2ccccc21` [Carbamazepine], the “startle response to 20-s acoustic pulses” value is reported as 2.54. For `O=C(NCC1CCCCN1)c1cc(OCC(F)(F)F)ccc1OCC(F)(F)F` (stereo not drawn) [Flecainide acetate], the “startle response to 20-s acoustic pulses” value was 1.77. In the case of `CN(C)CC/C=C1/c2ccccc2COc2ccc(CC(=O)O)cc21` [Olopatadine hydrochloride], the “startle response to 20-s acoustic pulses” value is reported as 0.514. In the case of `CCOC(=O)c1ncn2c1CN(C)C(=O)c1cc(F)ccc1-2` [Flumazenil], the “startle response to 20-s acoustic pulses” value is reported as -1.57. For `CCCN(CCc1cccs1)[C@H]1CCc2c(O)cccc2C1` [Rotigotine hydrochloride], the “startle response to 20-s acoustic pulses” value was -4.68. For `Cn1nnc2c(C(N)=O)ncn2c1=O` [Temozolomide], the “startle response to 20-s acoustic pulses” value was 2.71.

The molecules below were run on Danio rerio larvae (5 dpf) (assay: optomotor response to fast red moving lines, difference vs DMSO (percentage points (treated minus DMSO)); higher = more of the behaviour than the DMSO vehicle control). Details: 10 µM; exposure time: 3 h pre-incubation + 3 h imaging.
How it was run: as §1
With `COc1c(C)c2c(c(O)c1C/C=C(\C)CCC(=O)O)C(=O)OC2` [Mycophenolic acid] the optomotor response was 10.7. `CCc1ccc(CCOc2ccc(CC3SC(=O)NC3=O)cc2)nc1` (stereo not drawn) [Pioglitazone hydrochloride] showed an optomotor response of -6.55. In the case of `CCCc1nc2c(C)cc(-c3nc4ccccc4n3C)cc2n1Cc1ccc(-c2ccccc2C(=O)O)cc1` [Telmisartan], the optomotor response is reported as 7.51. Work on `CC(=O)O[C@H]1C(=O)[C@@]2(C)[C@H]([C@H](OC(=O)c3ccccc3)[C@]3(O)C[C@H](OC(=O)[C@H](O)[C@@H](NC(=O)c4ccccc4)c4ccccc4)C(C)=C1C3(C)C)[C@]1(OC(C)=O)CO[C@@H]1C[C@@H]2O` [Taxol] yielded an optomotor response of -16.4. In the case of `COC(c1ccccc1)(c1ccccc1)[C@H](Oc1nc(C)cc(C)n1)C(=O)O` [Ambrisentan], the optomotor response is reported as -12.3. `CC(C)OC(=O)C(C)(C)Oc1ccc(C(=O)c2ccc(Cl)cc2)cc1` [Fenofibrate] was tested, and the optomotor response was 19.2. Work on `CNCc1ccc(-c2[nH]c3cc(F)cc4c3c2CCNC4=O)cc1` [Rucaparib camsylate] yielded an optomotor response of 3.57. For `Cn1nnc2c(C(N)=O)ncn2c1=O` [Temozolomide], the optomotor response was -10.8. Work on `CC(=O)O[C@]1(C(C)=O)CC[C@H]2[C@@H]3C=C(C)C4=CC(=O)CC[C@]4(C)[C@H]3CC[C@@]21C` [Megestrol Acetate] yielded an optomotor response of -10.3.
